Reference: PubChem BioAssay (NCATS)
Unmarked numbers belong to inactive results. Activity calls are given as the source filed them. Calls follow the shape of the dose curve; as a rule, active = well fitted curve in the direction sought with a large enough effect; inconclusive = small, poorly fitted or top-dose-only effect, or another doubt; inactive = no such curve, though single readings can be large or run the other way.

Each compound was assayed against Hexokinase-4 (Homo sapiens) + Glucokinase regulatory protein (Homo sapiens) (UniProt P35557+Q14397) (assay: qHTS assay for inhibitors of recombinant human GCK-GKRP interaction: HTRF assay (AID 743207;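 also: 0% = DMSO with GCK present and -100% = DMSO wells lacking GCK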)). Details: recombinant GCK-GKRP HTRF binding, 60 min, with sorbitol-6-phosphate; series mostly up to 57.5 µM; activity change, negative = inhibition: at the top concentration.
Source text: Glucokinase (GCK) is a glucose sensor in hepatocytes and pancreatic beta-cells. Hepatic GCK is regulated by glucokinase regulatory protein (GKRP), which is predominantly localized to the liver. GKRP binds to GCK inhibiting its activity in the fasting state while in the presence of glucose the GKRP is displaced. There is an additional layer of regulation by fructose 1-phosphate and fructose 6-phosphate, which inhibit and enhance the GCK-GKRP interaction, respectively. GCK plays a role in glucose homeostasis and there is an interest in the development of strategies to activate GCK to lower blood glucose levels in type 2 diabetes. To date the majority of effort has focused on direct activation of GCK and the assays developed herein look to activate GCK by inhibiting its binding to GKRP. A compound that inhibits the interaction of GCK with GKRP could be important for the treatment of diabetes and can also be used as a tool compound to further elucidate GCK-GKRP biology. To that end, we have developed an HTS biochemical assay using HTRF technology for to interrogate the GCK-GKRP interaction. This assay was screened against a small compound library to look for modulators of activity.
3 uL of 5 nM GST-GCK and 5 nM FLAG-GKRP proteins with 2 uM S6P (columns 1-2, 4-48; Millipore, Billerica, MA) are dispensed into Greiner, white solid-bottom 1536-well assay plates; columns 3 receive buffer without GCK as a control for maximum inhibition. Buffer contains 2 mM MgCl2, 25 mM KCl, 25 mM Hepes, 1 mM DTT, 0.1% Tween 20 and 0.025% BSA and the pH was adjusted to 7.1. Compounds (23 nL) are then transferred via Kalypsys pin tool equipped with 1536-pin array (10 nL slotted pins, V&P Scientific, San Diego, CA). The library compounds are in columns 5-48 and columns 1-4 serve as controls with DMSO in columns 1 and 3 and 26 mM 1:1.5 fold serial of gluckokinase activator (GKA-EMD) in column 2 and 26 mM of the glucokinase activator (GKA-EMD) in column 4. Following addition of compound, 1 uL of detection antibodies (anti-Flag XL 665 and anti-GST K in reconstitution buffer from Cisbio, Bedford, MA; 0.7 ng/well and 0.0945 ng/well, respectively) is added, and the mixture is allowed to equilibrate for 60 minutes at room temperature. Data are normalized to DMSO-treated control columns with (maximum signal) and without (minimum signal) enzyme. Plates were read on an Envision plate reader (PerkinElmer, Shelton, CT, USA) with excitation at 320 nm and dual-wavelength detection at the Fret donor wavelength (615 nm) and the FRET acceptor wavelength (665 nm).

Hexokinase-4 (Homo sapiens) + Glucokinase regulatory protein (Homo sapiens), sequence (P35557 whole entry, looked up): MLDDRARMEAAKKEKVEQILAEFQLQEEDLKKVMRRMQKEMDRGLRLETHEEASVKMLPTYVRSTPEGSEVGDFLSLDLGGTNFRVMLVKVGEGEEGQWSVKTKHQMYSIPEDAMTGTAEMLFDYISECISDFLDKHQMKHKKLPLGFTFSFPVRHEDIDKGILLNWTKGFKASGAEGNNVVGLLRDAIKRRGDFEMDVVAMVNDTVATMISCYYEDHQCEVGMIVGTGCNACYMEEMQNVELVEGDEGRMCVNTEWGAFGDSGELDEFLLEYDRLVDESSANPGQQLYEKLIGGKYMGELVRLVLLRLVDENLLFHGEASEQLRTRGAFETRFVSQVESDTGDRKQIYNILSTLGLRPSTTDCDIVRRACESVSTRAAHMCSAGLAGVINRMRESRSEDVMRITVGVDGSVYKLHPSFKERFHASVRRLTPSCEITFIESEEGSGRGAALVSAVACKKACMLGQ
Hexokinase-4 (Homo sapiens) + Glucokinase regulatory protein (Homo sapiens), sequence (Q14397 whole entry, looked up): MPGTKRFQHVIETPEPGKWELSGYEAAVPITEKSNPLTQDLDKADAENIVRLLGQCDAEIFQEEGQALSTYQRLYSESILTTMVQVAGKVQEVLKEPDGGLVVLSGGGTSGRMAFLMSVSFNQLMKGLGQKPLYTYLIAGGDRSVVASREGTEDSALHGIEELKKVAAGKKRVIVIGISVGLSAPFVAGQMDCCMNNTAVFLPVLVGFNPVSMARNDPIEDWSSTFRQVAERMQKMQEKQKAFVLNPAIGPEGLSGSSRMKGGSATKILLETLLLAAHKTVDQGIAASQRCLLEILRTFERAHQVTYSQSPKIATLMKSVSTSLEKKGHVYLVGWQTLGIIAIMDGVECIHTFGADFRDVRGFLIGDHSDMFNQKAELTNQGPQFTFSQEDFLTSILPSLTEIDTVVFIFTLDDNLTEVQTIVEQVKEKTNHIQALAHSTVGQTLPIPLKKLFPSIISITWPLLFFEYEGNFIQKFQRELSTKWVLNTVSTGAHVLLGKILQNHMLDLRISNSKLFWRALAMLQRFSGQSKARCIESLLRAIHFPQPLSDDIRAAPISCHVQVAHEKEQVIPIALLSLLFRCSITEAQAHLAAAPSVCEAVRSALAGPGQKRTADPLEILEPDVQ

| Compound | activity change, negative = inhibition | Potency |
| --- | --- | --- |
| C=CC(C)=C[C@@]1(C)SC(=O)C(C)=C1O | 0.736% | – |
| Nc1nc(SCc2ccc([N+](=O)[O-])cc2)c2ncn([C@@H]3O[C@H](CO)[C@@H](O)[C@H]3O)c2n1 | 9.63% | – |
| O=C(O)/C=C/C(O)c1ccc(Cl)cc1 (stereo not given) | -0.61% | – |
| CCCCCCCCCCCCCCCCCC(=O)NCC(COP(=O)([O-])OCC[N+](C)(C)C)OCC (stereo not given) | 0.334% | – |
| Nc1nc(Nc2ccccc2)nc2c1ncn2[C@@H]1O[C@H](CO)[C@@H](O)[C@H]1O | 3.7% | – |
| CN1CCC[C@H]1c1cccnc1 | 2.91% | – |
| N#C/C(=C\c1ccc(-c2cc(Cl)ccc2Cl)o1)C(=O)Nc1cccc2ncccc12 | 1.98% | – |
| O=C(/C=C/c1ccc(O)cc1)c1ccc(O)cc1O | -7.59% | – |
| Nc1ncnc2c1ncn2[C@@H]1O[C@H](COP(=O)(O)CP(=O)(O)OP(=O)(O)O)[C@@H](O)[C@H]1O | -1.03% | – |
| CN1C2CC(OC(=O)[C@H](CO)c3ccccc3)CC1C1OC12 (stereo not given in full) | -2.55% | – |
| CN1CCc2cc(O)c(O)cc2C(c2ccccc2)C1 (stereo not given) | 6.02% | – |
| Cc1ccc(S(=O)(=O)/C=C/C#N)cc1 | -3.51% | – |
| C=CC(N)CCC(=O)O (stereo not given) | 2.07% | – |
| Oc1ccc(C2CNCc3sccc32)cc1O (stereo not given) | -7.65% | – |
| Cc1ccc(C(=O)O[C@H](C(=O)O)[C@@H](OC(=O)c2ccc(C)cc2)C(=O)O)cc1 (tested in a mixture with another compound) | -6.51% | – |
| c1ccc(-c2ccccn2)nc1 | -3.07% | – |
| O=C(c1cc(O)c(O)c([N+](=O)[O-])c1)c1ccccc1F | 10.9% | – |
| O=C1O/C(=C/Br)CCC1c1cccc2ccccc12 (stereo not given) | 2.81% | – |
| O=C(Nc1cccc(C(=O)Nc2ccc(S(=O)(=O)O)c3cc(S(=O)(=O)O)cc(S(=O)(=O)O)c23)c1)Nc1cccc(C(=O)Nc2ccc(S(=O)(=O)O)c3cc(S(=O)(=O)O)cc(S(=O)(=O)O)c23)c1 | -9.81% | – |
| CN1[C@@H](CC(=O)c2ccccc2)CCC[C@H]1C[C@H](O)c1ccccc1 | -4.29% | – |

| Compound | activity change, negative = inhibition | Potency |
| --- | --- | --- |
| Oc1cc(O)cc(/C=C/c2ccc(O)c(O)c2)c1 | 8.95% | – |
| COc1cc2c(CCNC(C)=O)c[nH]c2cc1Cl | 0.326% | – |
| C[N+]1(C)C2CC(OC(=O)[C@H](CO)c3ccccc3)CC1C1OC12 (stereo not given in full) | – | inactive |
| Cn1c(=O)c2[nH]c(-c3ccccc3)nc2n(C)c1=O | -1.44% | – |
| CCC1C(=O)OCC1Cc1cncn1C (stereo not given) | – | inactive |
| C[C@@H](NC(=O)/C(C#N)=C/c1ccc(O)c(O)c1)c1ccccc1 | 14.9% | – |
| CCCCCCCC/C=C\CCCCCCCC(=O)NCCO | 1.39% | – |
| CC(=O)N[C@H](C(=O)O)C(C)(C)SN=O | -9.05% | – |
| O=C(O)c1cc(=O)c2ccccc2[nH]1 | -4.28% | – |
| O=C(O)CC1CC(c2ccccc2)=NO1 (stereo not given) | -2.21% | – |
| CSc1ccccc1N1CCN(CCCCCC(=O)NC2CCCc3ccccc32)CC1 (stereo not given) | -1.12% | – |
| O=C(O)CCCC[C@@H]1CCSS1 | 1.16% | – |
| CC1CN(S(=O)(=O)c2cccc3cnccc23)CCN1 (stereo not given) | 7.29% | – |
| N.N.O=C(O)C1(C(=O)O)CCC1.[Pt] | 5.61% | – |
| CC(C)NC[C@@H](O)c1ccc(O)c(O)c1 | -1.71% | – |
| Cn1cc(C2=C(c3ccc(Cl)cc3Cl)C(=O)NC2=O)c2ccccc21 | -11% | – |
| COc1ccc2c(c1)CCC1C2CC[C@@]2(C)C1CC[C@@H]2NCCCCCCN1C(=O)CCC1=O (stereo not given in full) | 8.36% | – |
| C=C[C@H]1CN2CC[C@@H]1C[C@@H]2[C@@H](O)c1ccnc2ccc(OC)cc12 | 3.5% | – |
| O=c1[nH]c2cc(C(F)(F)F)ccc2n1-c1cc(C(F)(F)F)ccc1O | 3.3% | – |
| N#C/C(=C\c1ccc(O)c(O)c1)C(=O)NCc1ccccc1 | 14.7% | – |
